Test [1] concerns the target Glutathione peroxidase 1 (Homo sapiens) (UniProt P07203). The test is described as follows: Primary qHTS Assay for Inhibitors of Recombinant Selenoprotein Glutathione Peroxidase 1 (GPX1) (AID 1845191). For activity, negative = inhibition: % is set by controls: 0 for no effect and ±100 for the full control effect. Note: nearly all actives have a fitted effect of over 65% in size. The method, boiled down:
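NADPH consumption tracked by fluorescence at 340/450 nm between t=0 and t=15 min, room temperature. Final mix: 10 nM GPX1, 100 nM glutathione reductase, 1 mM GSH, 0.5 mM NADPH, 0.5 mM cumene hydroperoxide, 0.01% BSA; 30 min compound–enzyme preincubation.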

Test [2] has as its target Phospholipid hydroperoxide glutathione peroxidase GPX4 (Homo sapiens) (UniProt P36969). The test is described as follows: Primary qHTS Assay for Inhibitors of Recombinant Selenoprotein Glutathione Peroxidase 4 (GPX4) (AID 1845192). For activity change, negative = inhibition: series mostly up to about 50 µM; % is set by controls: 0 for no effect and ±100 for the full control effect. Note: nearly all actives have a fitted effect of over 65% in size. The method, boiled down: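 NADPH consumption followed by fluorescence at 340/450 nm, t=0 and after 15 min at room temperature. Reaction started with cumene hydroperoxide (0.5 mM final) after 30 min compound–GPX4 preincubation; final 200 nM GPX4, 100 nM GR, 1 mM GSH, 0.5 mM NADPH.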

For test [3], the target named is Luciferin 4-monooxygenase (Photinus pyralis) (UniProt P08659). Kind of test: Primary firefly luciferase (FLuc) qHTS assay for identification of artifact compounds. (AID 1845220).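 For activity change, negative = inhibition: series mostly up to about 54 µM; plate controls were DMSO vehicle for no effect and no enzyme for full effect.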 Note: nearly all actives have a fitted effect of over 60% in size. The method, boiled down:
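Cell-free, 1536-well qHTS. Buffer pH 7.6 with 0.01% Tween-20 and 0.05% BSA; 10 uM D-luciferin, 10 uM ATP; 10 nM P. pyralis luciferase; luminescence after 5 min.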

Test [4] in a line: Primary fluorescence-based thiol-reactive (MSTI) qHTS assay for identification of artifact compounds. (AID 1845221).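 For activity change, negative = thiol reactive: series mostly up to about 54 µM; thiol-reactive compounds lower the probe fluorescence signal.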 Note: nearly all actives have a fitted effect of over 65% in size. Note: potency is the fitted concentration of half-maximal effect. The method, boiled down: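 Probe: MSTI 4 uM, PBS pH 7.4, 2% DMSO. Incubation 1 h, RT, light-protected. Readout fluorescence 525/598 nm.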
In test [5] the test system is Nanoluciferase (engineered Oplophorus gracilirostris luciferase). The test is described as follows: Primary Nanoluciferase (NLuc) qHTS assay for identification of artifact compounds. (AID 1845222).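 Note: series mostly up to about 54 µM; 0% = DMSO and -100% = no enzyme.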 The method, boiled down:
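Compounds are pinned into diluted (1:55) conditioned medium of NLuc-expressing S16 cells and held 15 min at room temperature protected from light. Nano-Glo substrate follows, and luminescence is read 5 min later.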

The source of these data is PubChem BioAssay (NCATS).

Molecules are shown by their SMILES. Unmarked numbers belong to inactive results. Results filed as inconclusive are left out. Activity calls are given as the source filed them. Calls come from the whole dose curve; as a rule, active = well fitted curve in the direction sought with a large enough effect; inconclusive = small, poorly fitted or top-dose-only effect, or another doubt; inactive = no such curve, though single readings can be large; an effect the other way counts as inactive or inconclusive.

Sequence of Glutathione peroxidase 1 (Homo sapiens) (P07203 whole entry, looked up): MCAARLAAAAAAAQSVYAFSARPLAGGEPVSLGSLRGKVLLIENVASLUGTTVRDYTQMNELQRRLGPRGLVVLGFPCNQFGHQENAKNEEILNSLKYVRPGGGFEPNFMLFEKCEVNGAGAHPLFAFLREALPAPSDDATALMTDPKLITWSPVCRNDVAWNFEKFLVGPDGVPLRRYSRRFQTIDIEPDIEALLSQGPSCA
Sequence of Phospholipid hydroperoxide glutathione peroxidase GPX4 (Homo sapiens) (P36969 whole entry, looked up): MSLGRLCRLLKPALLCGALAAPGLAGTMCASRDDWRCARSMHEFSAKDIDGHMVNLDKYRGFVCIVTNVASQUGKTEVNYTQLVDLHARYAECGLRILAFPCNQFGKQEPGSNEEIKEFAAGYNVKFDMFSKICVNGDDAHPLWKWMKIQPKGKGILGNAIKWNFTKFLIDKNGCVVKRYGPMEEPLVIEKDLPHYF

Turning to `CC(C)=CCC/C(C)=C/CO[C@@H]1O[C@H](CO)[C@@H](OC(=O)/C=C/c2ccc(O)cc2)[C@H](O[C@@H]2O[C@@H](C)[C@H](O)[C@@H](O)[C@H]2O)[C@H]1O`, the Potency entry in test [1], in test [2], in test [3], in test [4] and in test [5] was “inactive” each time.

Turning to `CO[C@H]1C[C@@H]2CC[C@@H](C)[C@@](O)(O2)C(=O)C(=O)N2CCCC[C@H]2C(=O)O[C@H]([C@H](C)C[C@@H]2CC[C@H](n3cnnn3)[C@H](OC)C2)CC(=O)[C@H](C)/C=C(\C)[C@@H](O)[C@@H](OC)C(=O)[C@H](C)C[C@H](C)/C=C/C=C/C=C/1C`, the Potency result in test [1], in test [2], in test [3], in test [4] and in test [5] was “inactive” each time.

In the case of `Cc1nc(Nc2n[nH]c3c2CN(C(=O)NC(CN(C)C)c2ccccc2)C3(C)C)c2sccc2n1` (stereo not given), the Potency entry in test [1], in test [2], in test [3], in test [4] and in test [5] was “inactive” throughout.

On to `COc1cc(N2CCC(N3CCN(C)CC3)CC2)ccc1Nc1ncc(Cl)c(-c2c[nH]c3ccccc23)n1`, for which the Potency entry in test [1], in test [2], in test [3] and in test [5] was “inactive” in each case. The Potency in test [4] was 1.68 µM (active).

Consider `CC(=O)O[C@H]1CC(C)(C)CC2[C@@]13[C@H](O)C[C@]1(C)[C@@]2(CCC2[C@@]4(C)CC[C@H](O[C@@H]5OC[C@H](O[C@@H]6O[C@H](CO)[C@@H](O)[C@H](O)[C@H]6O[C@@H]6OC[C@@H](O)[C@H](O)[C@H]6O)[C@H](O)[C@H]5O[C@@H]5O[C@H](CO)[C@@H](O)[C@H](O)[C@H]5O)C(C)(C)C4CC[C@]21C)O[C@@H]3O` (stereo not given in full), for which the Potency result in test [1] and in test [2] was “inactive” throughout. Besides, the activity change, negative = inhibition in test [3] is -0.127% [at 11.6 µM]. The activity change, negative = thiol reactive in test [4] is 93.4% [at 11.5 µM]. Moreover, the activity, negative = inhibition in test [5] is 2.06% [at 11.6 µM].

As for `C[C@H](CCC(=O)O)[C@H]1CC[C@H]2[C@@H]3C[C@H](O)[C@@H]4C[C@H](O)CC[C@]4(C)[C@H]3CC[C@]12C`, the Potency entry in test [1], in test [2], in test [3], in test [4] and in test [5] was “inactive” in each case.

Take `CO[C@H]1/C=C/C=C/C=C/C[C@H](OC(=O)[C@@H](C)NC(=O)C2CCCCC2)[C@H](C)[C@@H](O)/C(C)=C/CCc2cc(O)cc(c2)NC(=O)C1`: the Potency entry in test [1], in test [2], in test [3] and in test [5] was “inactive” in each case. Besides, the Potency in test [4] was 5.61 µM (active).

As to `CC1OC(OC2C(C)OC(OC3C(OC(=O)C45CCC(C)(C)CC4C4=CCC6C7(C)CCC(OC8OC(C(=O)O)C(O)C(O)C8OC8OC(CO)C(O)C(OC9OC(C)C(O)C(O)C9O)C8O)C(C)(CO)C7CCC6(C)C4(C)CC5)OC(CO)C(O)C3O)C(O)C2O)C(O)C(O)C1O` (stereo not given), the figures for the activity, negative = inhibition in test [1] and in test [5] were -14% [at 9.52 µM] and 2.74% [at 11.6 µM], respectively. Also, the activity change, negative = inhibition was -14.3% [at 9.73 µM] in test [2] and -4.3% [at 11.6 µM] in test [3]. Moreover, in test [4], the activity change, negative = thiol reactive was 122% [at 11.5 µM].

In the case of `CCN1CCN(Cc2ccc(Nc3ncc(F)c(-c4cc(F)c5nc(C)n(C(C)C)c5c4)n3)nc2)CC1`, the Potency result in test [1], in test [2], in test [3], in test [4] and in test [5] was “inactive” each time.

Turning to `Cc1cc2c(c(=O)[nH]1)OC(C(O)CC(C)C)O2` (stereo not given), the Potency entry in test [1], in test [2], in test [3], in test [4] and in test [5] was “inactive” in each case.

As to `COc1cc(C(=O)NC2CCN(C)CC2)c(F)cc1Nc1ncc2c(n1)N(C1CCCC1)CC(F)(F)C(=O)N2C`, the Potency result in test [1], in test [2], in test [3], in test [4] and in test [5] was “inactive” in each case.

Consider `CCCC(=O)O[C@@H]1[C@@H]2[C@@H](OC(C)=O)[C@]3(C)C(=O)[C@H]4[C@@H](OC(C)=O)C(C)(C)C[C@H]4[C@]3(C)C(=O)[C@@]2(OC(C)=O)C[C@@H]1C`, for which the Potency result in test [1], in test [2], in test [3], in test [4] and in test [5] was “inactive” throughout.

With `C/C=C/C=C/[C@@H]1O[C@](O)([C@H](CC)C(=O)NC/C=C/C=C(\C)[C@@H](OC)[C@@H](C)C2OC(/C=C/C=C/C=C(\C)C(=O)c3c(O)cc[nH]c3=O)[C@H](O)[C@@H]2O)[C@H](O)[C@H](O)C1(C)C` (stereo not given in full), the Potency result in test [1], in test [2], in test [3], in test [4] and in test [5] was “inactive” in each case.

In the case of `COc1cc2c(cc1O)[C@H](c1ccc(O[C@@H]3O[C@H](CO)[C@@H](O)[C@H](O)[C@H]3O)c(OC)c1)[C@@H](CO)[C@](O)(CO)C2`, the Potency result in test [1], in test [2], in test [3] and in test [5] was “inactive” each time. In addition, in test [4], the Potency is 5.19 µM (active).

Consider `CC1=CC(=O)[C@H]2C(C)(C)CCC[C@]2(C)[C@@]1(O)CO`, for which the Potency result in test [1], in test [2], in test [3], in test [4] and in test [5] was “inactive” throughout.

On to `C=C1CCC2C(C)(COC(C)=O)CCCC2(C)C1CCC(C)CC(=O)O` (stereo not given), for which the Potency entry in test [1], in test [2], in test [3], in test [4] and in test [5] was “inactive” in each case.

Turning to `C=CC(=O)Nc1cc(Nc2nccc(-c3c[nH]c4ccccc34)n2)c(OC)cc1N(C)CCN(C)C`, the Potency entry in test [1], in test [2], in test [3] and in test [5] was “inactive” each time. The Potency in test [4] is 1.68 µM (active).

For `CC(=O)OC1C[C@@]2(C)[C@@H](CC[C@@H](C)[C@]23Cc2c(O)cc4c(c2O3)CNC4=O)C(C)(C)[C@@H]1O` (stereo not given in full), the Potency result in test [1], in test [2], in test [3], in test [4] and in test [5] was “inactive” each time.
